Measurements from ChEMBL document CHEMBL1157539, “Thousands of chemical starting points for antimalarial lead identification” (Nature, 2010).

These compounds were tested on HepG2 (assay: GSK_TCMDC: Percent inhibition of human HepG2 cell line. Test compounds present at 10uM.).
Format: functional
`Cc1cc(C(=O)Nc2nc(-c3ccccn3)nc3ccsc23)no1` was tested, and the Inhibition was 44%. With `CCOC(=O)c1ccc(NC(=O)NCCCC2CCCN(CCCCCNC(=O)/C=C/c3ccc(Cl)c(Cl)c3)C2)cc1` (stereo not given) the Inhibition was 14%. With `O=C(N[C@@H](CC1CCCCC1)C(=O)NCCN1CCCCC1)c1ccc(O)c(-c2ccc(Cl)c(Cl)c2)c1` the Inhibition was 14%. In the case of `CN(C)c1ccc(C=Cc2ccc3ccccc3n2)c(Cl)c1`, the Inhibition is reported as 59%. Compound `COc1ccc(OC)c(-c2cccc(-c3cccc(NC(=O)c4ccc([N+](=O)[O-])o4)c3)n2)c1` has an Inhibition of 75%. Compound `COc1cc2nc(C)nc(Nc3ccc(Cc4ccccc4)cc3)c2cc1OC.Cl` has an Inhibition of 16%. `COc1cccc(Nc2nc(C)cc(NCc3ccc(-n4ccnc4)cc3)n2)c1` was tested, and the Inhibition was 0%. With `NC(=O)c1cnc2ccc(-c3cncs3)cc2c1Nc1ccc(F)c(Cl)c1` the Inhibition was 3%. For `CC(=O)Nc1ccc(Cl)c(Cl)c1`, the Inhibition was 5%. `CS(=O)(=O)O.FC(F)(F)COc1c(CCNCCCCNCCc2ccc3ccccc3c2OCC(F)(F)F)ccc2ccccc12` showed an Inhibition of 99%. `Cc1ccc(CNC(=O)[C@H](Cc2ccccc2)Nc2cc(C)nc(NCc3ccccc3C)n2)cc1.O=C(O)C(F)(F)F` showed an Inhibition of 23%. With `C[C@H](Cc1ccc(OCCCCCCOc2ccc(C[C@@H](C)NC(=O)[C@H](O)c3cccc(Cl)c3)cc2)cc1)NC[C@H](O)c1cccc(Cl)c1` the Inhibition was 39%. `CN(C)CCNCc1ccc(-c2ccc(-c3nc4cc(F)ccc4[nH]3)cc2)cc1.O=C(O)C(F)(F)F` was tested, and the Inhibition was 8%. `COc1ccc(-n2cc(CNCCCn3ccnc3)c(-c3cccc(F)c3)n2)cc1` showed an Inhibition of 21%. `Cc1cccc2nc(-c3ccc(-c4ccc(C(=O)NCCc5cn(C)cn5)cc4)s3)[nH]c12` was tested, and the Inhibition was 0%. For `Cl.O=C(NCc1ccc(C(=O)N2CCC(N3CCCCC3)CC2)cc1)c1cc(-c2cccc(C(F)(F)F)c2)ccc1O`, the Inhibition was 0%. `Cc1cc(C)n(Cc2ccc(C(=O)NCC3CCCCC3)cc2)n1` gave an Inhibition of 0%. Compound `O=C(/C=C/c1ccc(Cl)c(Cl)c1)NC1CCN(Cc2ccc(O)cc2)CC1.O=C(O)C(F)(F)F` has an Inhibition of 0%. `O=C(NCCc1ccccc1F)c1ccc(N2CCN(c3ccncc3)CC2)cn1.O=C(O)C(F)(F)F` was tested, and the Inhibition was 8%. With `Cc1cccc2nc(-c3ccc(-c4ccc(CN5CCCC(O)C5)cc4)cc3)[nH]c12.O=C(O)C(F)(F)F` (stereo not given) the Inhibition was 41%. Compound `CC(C)c1ccc(-c2noc(SCC(=O)N3CCCCC3C)n2)cc1` (stereo not given) has an Inhibition of 21%. Work on `COc1ccc(-c2ccc(NC(=O)c3cccc(F)c3)cc2)cc1CN1CCCN(C)CC1.O=C(O)C(F)(F)F` yielded an Inhibition of 32%. With `COCCNCc1cccc(-c2ccccc2CN(C(=O)c2ccc3c(c2)OCO3)c2ccc(OC)cc2)c1.O=C(O)C(F)(F)F` the Inhibition was 6%. Work on `CCc1cn2c3c(cc(C(=O)N[C@@H](Cc4cccc(Cl)c4)[C@H](O)CNC4CCOCC4)cc13)N(C)S(=O)(=O)CC2.O=CO` yielded an Inhibition of 2%. Compound `Fc1ccc2[nH]c(-c3ccc(-c4cccc(CN5CCC(CCN6CCCCC6)CC5)c4)cc3)nc2c1.O=C(O)C(F)(F)F` has an Inhibition of 96%. With `Cl.O=c1cc(NCCCNCc2cc3c(Cl)cc(Cl)cc3[nH]2)[nH]c2ccccc12` the Inhibition was 0%. With `Cl.O=C(NC1CCC(CCN2CCc3ccc(-c4cnccn4)cc3CC2)CC1)c1cccc(-n2cccn2)c1` (stereo not given) the Inhibition was 23%. `CCCCN(CCCC)CCNC(=O)c1ccc(-c2nc3cc(Cl)ccc3[nH]2)c(OCC)c1` showed an Inhibition of 0%. `CCC(=O)Nc1ccc(Nc2nc(C)cc(N3CCCC3)n2)cc1` was tested, and the Inhibition was 34%. `N=C(NCCCCCCCCNC(=N)Nc1ccc(Cl)cc1)Nc1ccc(Cl)cc1` gave an Inhibition of 10%. Compound `Cc1cc(Nc2ccc(Cl)c(Cl)c2)n2nc(C)nc2n1` has an Inhibition of 6%. `CC1CN(Cc2cccc(F)c2)CCN1c1ccc(NC(=O)c2ccc(F)cc2)cc1.O=C(O)C(F)(F)F` (stereo not given) was tested, and the Inhibition was 0%. `CCOc1cc(C)ccc1C1CCN(CCCCNC(=O)c2nc(-c3ccc(C(F)(F)F)cc3)[nH]c2C)CC1.Cl` gave an Inhibition of 30%. `O=C(O)C(F)(F)F.Oc1ccc(CCNc2nc(NCc3cccc(OCc4cccc(F)c4)c3)nc(N3CCNCC3)n2)cc1` was tested, and the Inhibition was 27%. For `CCN(CC)CCNc1ccnc2[nH]c3ccc(I)cc3c12`, the Inhibition was 14%. In the case of `Cc1cccc2nc(-c3ccc(-c4cccc(CN5CCN(CC6CCCN(C)C6)CC5)c4)s3)[nH]c12.O=C(O)C(F)(F)F` (stereo not given), the Inhibition is reported as 47%. For `COCCNc1nc(N2CCC(CNC(=O)c3ccc(-c4ccc(C(=O)N(C)C)cc4C)cc3)CC2)nc2cc(OC)c(OC)cc12`, the Inhibition was 12%. For `Br.CCCN(CCCCCCN(CCC)CCc1ccc(O)c(O)c1)CCc1ccc(O)cc1`, the Inhibition was 0%. With `C#CCNC(=O)c1ccc(-c2ccnc(Nc3cccc(CCCN4CCOCC4)c3)n2)s1` the Inhibition was 54%. In the case of `CCCCNCc1ccc(-c2nc(CN(CCCN3CCN(C)CC3)C(=O)Nc3cccc(Cl)c3)cs2)cc1.O=C(O)C(F)(F)F`, the Inhibition is reported as 35%.
